Compound activity: PubChem BioAssay, National Center for Advancing Translational Sciences (NCATS)
DT40 TDP1 no CPT: qHTS for Inhibitors of human tyrosyl-DNA phosphodiesterase 1 (TDP1): qHTS in cells in absence of CPT | DT40 Tdp1-/- hTDP1 cells, no CPT, ATP luminescence, 48 h | actives 15% (n = 420,000) | Potency, µM (highest dose often 46.2 µM), actives largely listed as inhibitors; further: nearly all actives have a fitted effect of over 55% in size
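Camptothecin absent (DMSO only). Human TDP1-complemented DT40 knockout cells, 400 cells/well, 37 °C for minimum 48 hr; ATP measured via CellTiter-Glo, 30 min dark incubation, luminescence.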
VDR inhibitor: Inhibitors of the vitamin D receptor (VDR): qHTS | VDR-SRC2-3 peptide fluorescence polarization, 2 h | Potency, µM, most hits filed as inhibitors | Vitamin D3 receptor (Homo sapiens), P11473 | AID 504847, 2011 | actives 0.93% (n = 400,000)
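Measured by FP: displacement of SRC2-3 coactivator peptide from VDR by library compounds, following a two-hour ambient incubation.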
TDP1 block: qHTS Assay for Inhibitors of Tyrosyl-DNA Phosphodiesterase (TDP1) | Tyrosyl-DNA phosphodiesterase 1 (Homo sapiens), Q9NUW8 | actives 0.28% (n = 350,000) | recombinant TDP1, AlphaScreen DNA substrate cleavage | Potency, µM (titrated, usually from 130 µM), actives largely listed as inhibitors; further: nearly all actives have a fitted effect of over 40% in size
Target sequence (Q9NUW8 whole entry, looked up): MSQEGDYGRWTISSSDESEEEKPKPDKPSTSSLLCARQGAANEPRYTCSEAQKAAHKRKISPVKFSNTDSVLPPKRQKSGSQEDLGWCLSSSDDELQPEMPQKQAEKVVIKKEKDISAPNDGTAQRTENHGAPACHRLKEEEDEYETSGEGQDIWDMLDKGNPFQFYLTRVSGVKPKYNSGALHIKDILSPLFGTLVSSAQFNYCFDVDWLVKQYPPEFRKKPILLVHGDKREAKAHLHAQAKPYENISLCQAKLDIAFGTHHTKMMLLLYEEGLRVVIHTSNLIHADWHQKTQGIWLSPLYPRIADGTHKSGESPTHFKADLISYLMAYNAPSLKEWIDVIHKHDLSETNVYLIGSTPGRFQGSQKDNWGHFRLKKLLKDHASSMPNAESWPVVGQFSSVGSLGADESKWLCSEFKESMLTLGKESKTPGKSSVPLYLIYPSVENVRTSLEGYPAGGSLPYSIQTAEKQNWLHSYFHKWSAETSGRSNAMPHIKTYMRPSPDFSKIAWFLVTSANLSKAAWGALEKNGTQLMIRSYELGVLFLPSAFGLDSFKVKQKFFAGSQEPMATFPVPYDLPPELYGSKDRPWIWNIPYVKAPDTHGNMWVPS
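Signal: AlphaScreen proximity between streptavidin donor and anti-FITC acceptor beads on intact substrate. Reaction: Tdp1 1 nM, substrate 15 nM final, 5 min RT after 15 min compound preincubation.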
DT40 TDP1 CPT: qHTS for Inhibitors of human tyrosyl-DNA phosphodiesterase 1 (TDP1): qHTS in cells in presence of CPT; chicken DT40 Tdp1-/-;hTDP1 cells + 20 nM CPT, ATP luminescence, 48 h; Potency, µM (titrated, usually from 46.2 µM), most hits filed as inhibitors; actives 12% (n = 420,000); AID 686979, 2013; further: nearly all actives have a fitted effect of over 55% in size
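Chicken DT40 Tdp1-/- cells stably complemented with human TDP1 were seeded at 400 cells/well in medium containing 20 nM camptothecin, exposed to pin-transferred compounds, and grown at 37 °C for at least 48 hr. Viability was read as ATP luminescence.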
PLK1 PBD block: qHTS for Inhibitors of PLK1-PDB (polo-like kinase 1 - polo-box domain): Primary Screen. Serine/threonine-protein kinase PLK1 (Homo sapiens), P53350. Plk1 PBD binding of FITC phosphopeptide, fluorescence polarization. Potency, µM, usual class: inhibitors. actives 2.8% (n = 360,000); further: series mostly up to about 57 µM; nearly all actives have a fitted effect of over 65% in size
GCN5L2 inh: qHTS Assay for Inhibitors of GCN5L2; Histone acetyltransferase KAT2A (Homo sapiens), Q92830; GCN5L2 HAT assay, ThioGlo1 CoA-SH fluorescence; Potency, µM (series often up to 58.9 µM), most hits filed as inhibitors; actives 0.21% (n = 390,000)
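Preincubate 20nM GCN5L2 with compound 15 min, RT → add 50uM ThioGlo1 + 75uM H3(1-25) + 70uM acetyl-CoA → read fluorescence 0 and 20 min. Primary qHTS; fluorescent artifacts likely.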
Of the large screens only hits and unclear results are named; the others gave an inactive call. Compounds with a hit are over-represented: about 18% of the library has one in this group of screens. The call rests on the fitted dose curve; in most records, active means well fitted curve in the direction sought with a large enough effect; inconclusive means small, poorly fitted or top-dose-only effect, or another doubt; inactive means no such curve, though single readings can be large; an effect the other way counts as inactive or inconclusive.

CC(=O)Nc1ccccc1OCC(=O)N(Cc1ccccc1)C(C)C	DT40 TDP1 no CPT 13µM, DT40 TDP1 CPT 16µM
COc1ccc(C)cc1COC(=O)c1[nH]c(C)c(C(C)=O)c1C	DT40 TDP1 no CPT 16µM, DT40 TDP1 CPT 21µM
O=C(/C=C/c1ccccc1[N+](=O)[O-])N1CCCCC1	DT40 TDP1 CPT inconclusive, PLK1 PBD block inconclusive
Cc1cc2c(s1)c1cnn(Cc3ccc(F)c(F)c3F)c(=O)c1n2C	none (no result: DT40 TDP1 no CPT, VDR inhibitor, DT40 TDP1 CPT, PLK1 PBD block, GCN5L2 inh)
Nc1nnc(-c2ccncc2)s1	none
C=CC[C@H](CC(=O)N[C@H](CO)Cc1ccccc1)C(=O)N[C@@H](COC(=O)[C@H](CC=C)CC(=O)OC(C)(C)C)Cc1c[nH]c2ccccc12	DT40 TDP1 no CPT 23µM, DT40 TDP1 CPT 21µM
O=C(N/N=C\C=C\c1ccco1)C1COc2ccccc2O1 (stereo not drawn)	DT40 TDP1 no CPT 10µM, DT40 TDP1 CPT 2.6µM (no result: TDP1 block)
CC(=O)c1c(C)[nH]c(C(=O)COC(=O)CCCOc2ccccc2)c1C	none
CCC(C)(C(=O)NC1CCCC1)N(Cc1ccco1)C(=O)c1ccccn1 (stereo not drawn)	none
COc1ccc(CCn2c(C)cc3c(c2=O)C(c2ccc4c(c2)OCO4)C(C#N)=C(N)O3)cc1OC (stereo not drawn)	DT40 TDP1 no CPT 21µM, DT40 TDP1 CPT 13µM
COc1cc2oc(=O)cc(-c3ccc(-c4ccc(CO)cc4)cc3)c2c(OC)c1OC	DT40 TDP1 no CPT 18µM, DT40 TDP1 CPT 21µM
COc1ccc(S(=O)(=O)N2CCC(N3CCN(Cc4ccccc4)C(=O)C3=O)CC2)cc1	none (no result: PLK1 PBD block)
COc1ccc(C(=O)NCC(c2cccs2)N2CCc3ccccc32)c(OC)c1 (stereo not drawn)	DT40 TDP1 no CPT 14.6µM, DT40 TDP1 CPT inconclusive
CCCCNC(=O)c1cc2c(=O)n3cccc(C)c3nc2n1C	none (no result: DT40 TDP1 no CPT, VDR inhibitor, DT40 TDP1 CPT, PLK1 PBD block)
CC1CCCCN1S(=O)(=O)c1ccc(N(C(=O)c2cnccn2)C(C(=O)NC2CCCC2)c2cccs2)cc1 (stereo not drawn)	DT40 TDP1 no CPT 21µM, DT40 TDP1 CPT inconclusive
COC(=O)C1=C(C)NC(C)=C(C(=O)O[C@@H]2CCCN(Cc3ccccc3)C2)[C@@H]1c1cccc([N+](=O)[O-])c1	DT40 TDP1 no CPT 10µM, DT40 TDP1 CPT 18µM (no result: TDP1 block, GCN5L2 inh)
Cc1ccc(C2=NN(C(=O)CSc3nccn3C)C(c3ccco3)C2)cc1 (stereo not drawn)	DT40 TDP1 no CPT 20.6µM, DT40 TDP1 CPT 20.6µM
COc1cc(C(=O)ON=C2C3CC4CC(C3)CC2C4)cc(OC)c1OC	DT40 TDP1 CPT inconclusive (no result: TDP1 block)
Cc1c(CC(=O)NCc2ccc(F)cc2)c(=O)oc2cc(O)c(Cl)cc12	DT40 TDP1 no CPT inconclusive, DT40 TDP1 CPT inconclusive, GCN5L2 inh inconclusive (no result: PLK1 PBD block)
Cc1cc2ccccn2c1C(=O)c1ccc(S(=O)(=O)N(C)C)cc1	DT40 TDP1 no CPT 23µM, DT40 TDP1 CPT 18µM
CC[n+]1ccccc1/C=C1\Sc2ccc(C)cc2N1C	DT40 TDP1 no CPT 0.326µM, DT40 TDP1 CPT 0.461µM (no result: TDP1 block)
COc1ccc(CCN2C(=O)CC(NCc3ccc4c(c3)OCO4)C2=O)cc1OC (stereo not drawn)	none
COc1cc(/C=C/C(=O)NC(C)C)ccc1OCc1ccccc1	none
Nc1nc(CSC(=S)N2CCN(c3ccccc3)CC2)nc(Nc2ccccc2)n1	DT40 TDP1 no CPT inconclusive, DT40 TDP1 CPT 23µM
Cc1ccc(Cl)cc1N1CCN(C(=O)C2CCN(S(=O)(=O)c3cccnc3)CC2)CC1	DT40 TDP1 no CPT 4.6µM, DT40 TDP1 CPT 2.9µM
O=C(c1cc(-c2ccncc2)nc2ccccc12)N1CCN(c2ncccn2)CC1	DT40 TDP1 no CPT inconclusive
COc1ccc(CNC(=O)CCSCc2cccc(Cl)c2)c(OC)c1	DT40 TDP1 no CPT inconclusive
